Experimental data published in the supplement of paper PMC7393113.
± gives the standard deviation of the averaged measurements.

Tested on: iBMDM (immortalised mouse bone-marrow-derived macrophages), LPS-stimulated
Experiment: mitochondrial superoxide (MitoSOX fluorescence) fold increase over unstimulated control; higher = more LPS-induced mitochondrial ROS (less inhibition)
Conditions: inhibitor concentration: 500 nM, LPS: 100 ng/ml
Outline: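 Mitochondrial superoxide values are mean fold induction compared with untreated macrophages. Triplicate wells of immortalised mouse bone-marrow-derived macrophages in phenol-red-free 1% FCS/DMEM received kinase inhibitors (500 nM) for 30 min, then 1 μM MitoSox for 10 min, then LPS (100 ng/ml). Fluorescence (510/580 nm) was taken every 60 min for 4 h.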

Compound | mitochondrial superoxide (time after LPS: 1 h) | mitochondrial superoxide (time after LPS: 2 h) | mitochondrial superoxide (time after LPS: 4 h)
O=C(Nc1cccc(Nc2ncc(Br)c(NCCc3cnc[nH]3)n2)c1)N1CCCC1 | 1.13 ± 0.088 | 1.11 ± 0.043 | 1.16 ± 0.04
Oc1cc(O)cc(/C=C/c2ccc(O)c(O)c2)c1 [Piceatannol] | 1.13 ± 0.0055 | 1.15 ± 0.013 | 1.23 ± 0.041
FC(F)(F)c1ccc(/C=C/c2nc(COc3ccc(CCCCn4ccnn4)cc3)co2)cc1 [Mubritinib (TAK 165)] | 1.06 ± 0.033 | 1.17 ± 0.075 | 1.296 ± 0.0099
CC[C@@H]1C(=O)N(C)c2cnc(Nc3ccc(C(=O)N[C@H]4CC[C@H](N5CCN(CC6CC6)CC5)CC4)cc3OC)nc2N1C(C)C [Volasertib (BI 6727)] | 1.18 ± 0.016 | 1.27 ± 0.026 | 1.37 ± 0.043
CO[C@H]1C[C@@H]2CC[C@@H](C)[C@@](O)(O2)C(=O)C(=O)N2CCCC[C@H]2C(=O)O[C@H]([C@H](C)C[C@@H]2CC[C@@H](OP(C)(C)=O)[C@H](OC)C2)CC(=O)[C@H](C)/C=C(\C)[C@@H](O)[C@@H](OC)C(=O)[C@H](C)C[C@H](C)/C=C/C=C/C=C/1C [Ridaforolimus (Deforolimus, MK-8669)] | 1.55 ± 0.087 | 1.592 ± 0.0072 | 1.78 ± 0.04
NC1(C(=O)N[C@@H](CCO)c2ccc(Cl)cc2)CCN(c2ncnc3[nH]ccc23)CC1 | 1.38 ± 0.024 | 1.54 ± 0.046 | 1.61 ± 0.029
C=CC(=O)N1CCC[C@@H](n2nc(-c3ccc(Oc4ccccc4)cc3)c3c(N)ncnc32)C1 | 1.26 ± 0.099 | 1.32 ± 0.041 | 1.46 ± 0.043
Cc1cc(F)c(Nc2ncnc3cc(OCc4ccccc4)ccc23)cc1O | 1.17 ± 0.075 | 1.11 ± 0.018 | 1.2 ± 0.016
Cc1ccc(C(=O)Nc2cccc(C(F)(F)F)c2)cc1Nc1nc(-c2cccnc2)nc2c1cnn2C | 1.23 ± 0.037 | 1.27 ± 0.013 | 1.38 ± 0.083
